SMILES strings stand for the structures. Activity calls are given as the source filed them.

Results on five molecules are retold here after PubChem BioAssay.

Assay [1] relates to Human papillomavirus type 1a protein E7 (residues 44-93). In words: HPV1a E7 fragment binders on microarrays, primary screen, biochemical, small-molecule microarray, residues 44-93, 635 nm fluorescence (AID 1108).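 Also: E7 fragment applied at 1 µg/mL in TBST for 1 h at 4 C; score combines spot fluorescence with its signal to noise ratio.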 The conditions noted are these: small-molecule microarray binding, fluorescence 635 nm; higher = more signal.
Assay [2] in a line: modulators of HCV replicon luciferase signal, primary screen, HCV replication inhibitor project, Huh7 cells, luciferase reporter (AID 1109).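 Also: huh7 hepatoma cells harbouring a luciferase neomycin HCV replicon reporter; luciferase luminescence as measure of HCV replicon replication; test concentration not given here.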 The conditions noted are these: 48 h, higher = more signal.
In assay [3] the target is Left-right determination factor 2 (Homo sapiens) (UniProt O00292). In words: LEFTY2 binders on small-molecule microarrays, primary screen, biochemical, small-molecule microarray, 635 nm fluorescence scan (AID 1110). The conditions noted are these: LEFTY2 binding, higher = more signal.
Sequence of Left-right determination factor 2 (Homo sapiens) (O00292 whole entry, looked up): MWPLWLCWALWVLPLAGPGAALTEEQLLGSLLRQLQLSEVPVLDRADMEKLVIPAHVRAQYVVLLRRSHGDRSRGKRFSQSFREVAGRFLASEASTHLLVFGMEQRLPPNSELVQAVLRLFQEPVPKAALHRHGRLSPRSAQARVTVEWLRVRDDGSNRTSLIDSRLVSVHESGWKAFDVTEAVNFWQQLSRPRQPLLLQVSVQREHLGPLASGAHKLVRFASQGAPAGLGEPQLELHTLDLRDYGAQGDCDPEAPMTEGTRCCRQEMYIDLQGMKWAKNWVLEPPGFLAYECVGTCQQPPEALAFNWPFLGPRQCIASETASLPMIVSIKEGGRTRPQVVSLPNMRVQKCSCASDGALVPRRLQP
For assay [4], the target named is Calmodulin-1 (Homo sapiens) (UniProt P0DP23). In words: CALM1 binders on microarrays, EGTA buffer, profiling panel, biochemical, small-molecule microarray, Cy5-labelled CALM1 (AID 1111).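 Also: labelled calmodulin applied in Tris saline Tween buffer holding calcium plus EGTA and DTT.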 The conditions noted are these: Cy5-CALM1 binding fluorescence, higher = more signal.
Assay [5] has the same target. In words: calcium-bound CALM1 binders on microarrays, profiling panel, artefact control for SMM control-protein annotation, biochemical, small-molecule microarray, Cy5-labelled CALM1, plus calcium (AID 1112).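 Also: score merges spot fluorescence with signal to noise from triplicate slides.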 The conditions noted are these: Cy5-CALM1 binding fluorescence, higher = more signal.
Assay [6] can be described thus: small-molecule microarray binders of probe aWnt5a, primary screen, biochemical, biotinylated probe, 635/667 nm fluorescence (AID 1113).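 Also: score merges 667 nm fluorescence intensity with signal-to-noise per printed feature.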 Particulars: higher = more signal.
Assay [7] can be described thus: small-molecule microarray binders of probe aShh, primary screen, biochemical, biotinylated probe, 635/667 nm fluorescence (AID 1114).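 Also: probe is biotin-labelled aShh protein from a stem cell growth factor screen; measures binding of labelled protein to compounds printed on the slide; score merges feature fluorescence at 667 nm with signal-to-noise.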 The conditions noted are these: higher = more signal.
Assay [8] is described as follows: small-molecule microarray binders of probe aNog, primary screen, biochemical, biotinylated probe, 635/667 nm fluorescence (AID 1115).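 Also: probe is biotinylated aNog protein used at 0.15 µg/mL for 1 h at 4 C; z-score combines 667 nm fluorescence of each spot with its signal to noise.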 Particulars: higher = more signal.
For assay [9], the target named is Torsin-1A-interacting protein 1 (Homo sapiens) (UniProt Q5JTV8). In words: LAP1 binders from COS7 cell lysate, primary screen, small-molecule microarray, 635/667 nm fluorescence (AID 1116). The conditions noted are these: COS7-hLAP1 lysate binding, 635 nm fluorescence, higher = more signal.
Sequence of Torsin-1A-interacting protein 1 (Homo sapiens) (Q5JTV8 whole entry, looked up): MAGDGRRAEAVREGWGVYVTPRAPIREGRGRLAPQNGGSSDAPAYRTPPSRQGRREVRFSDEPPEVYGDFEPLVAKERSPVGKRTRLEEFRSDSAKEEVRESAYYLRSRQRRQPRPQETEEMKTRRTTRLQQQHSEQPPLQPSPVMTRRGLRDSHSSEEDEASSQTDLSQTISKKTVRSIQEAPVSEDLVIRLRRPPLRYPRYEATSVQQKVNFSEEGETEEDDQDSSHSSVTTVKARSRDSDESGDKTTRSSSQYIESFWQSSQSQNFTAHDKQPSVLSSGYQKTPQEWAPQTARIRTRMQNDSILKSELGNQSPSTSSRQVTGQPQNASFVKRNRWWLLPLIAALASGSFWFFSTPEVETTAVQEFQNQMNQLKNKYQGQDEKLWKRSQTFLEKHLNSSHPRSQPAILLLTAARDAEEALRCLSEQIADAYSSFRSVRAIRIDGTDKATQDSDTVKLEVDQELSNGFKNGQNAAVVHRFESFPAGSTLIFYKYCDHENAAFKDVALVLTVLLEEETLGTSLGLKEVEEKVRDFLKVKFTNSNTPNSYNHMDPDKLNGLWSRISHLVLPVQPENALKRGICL
Assay [10] concerns the target Alpha-bungarotoxin (Bungarus multicinctus) (UniProt P60615). In words: alpha-bungarotoxin binders on microarray, profiling panel, artefact control for SMM control protein annotation, biochemical, small-molecule microarray, Alexa647 label, 635/667 nm fluorescence (AID 1117). The conditions noted are these: alpha-BTX-A647 binding fluorescence, higher = more signal.
For assay [11], the target named is Albumin (Bos taurus) (UniProt P02769). In words: bovine serum albumin binders on microarray, profiling panel, artefact control for SMM control protein annotation, biochemical, small-molecule microarray, Alexa647 label, 635/667 nm fluorescence (AID 1118).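 Also: score merges 667 nm emission intensity and signal-to-noise per printed compound spot.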 The conditions noted are these: BSA-A647 binding, fluorescence 635 nm, higher = more signal.
Sequence of Albumin (Bos taurus) (P02769 whole entry, looked up): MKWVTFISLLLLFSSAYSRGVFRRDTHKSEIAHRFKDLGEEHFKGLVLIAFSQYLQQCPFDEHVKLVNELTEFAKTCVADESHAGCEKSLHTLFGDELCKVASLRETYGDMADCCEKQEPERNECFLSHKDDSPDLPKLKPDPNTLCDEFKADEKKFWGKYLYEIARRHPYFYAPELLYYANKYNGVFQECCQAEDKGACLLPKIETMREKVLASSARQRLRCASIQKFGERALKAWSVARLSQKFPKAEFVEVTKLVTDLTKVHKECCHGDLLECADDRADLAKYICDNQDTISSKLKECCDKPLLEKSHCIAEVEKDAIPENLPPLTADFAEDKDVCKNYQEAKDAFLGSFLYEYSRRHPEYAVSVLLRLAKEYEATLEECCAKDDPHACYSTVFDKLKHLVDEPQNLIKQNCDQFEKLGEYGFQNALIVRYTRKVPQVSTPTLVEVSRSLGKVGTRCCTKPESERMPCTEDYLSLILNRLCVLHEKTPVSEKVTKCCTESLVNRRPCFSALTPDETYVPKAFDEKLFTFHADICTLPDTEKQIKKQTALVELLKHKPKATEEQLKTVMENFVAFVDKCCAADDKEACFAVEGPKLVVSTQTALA
A short description of assay [12]: small-molecule microarray binders of probe aXIP, primary screen, biochemical, NeuroSMM set, 635/667 nm fluorescence (AID 1119).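 Also: probe is the protein aXip251-270 applied at 1 µg/mL to compound-printed slides; binding of probe to printed compounds measured as 667 nm fluorescence plus signal to noise.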 Particulars: higher = more signal, called active from +8 up or from −8 down.
The nature of assay [13]: small-molecule binders of probe aNOTCH3, primary screen, biochemical, small-molecule microarray, 635/667 nm fluorescence (AID 1120).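 Also: probe is a biotin-tagged antibody raised against NOTCH3 rather than NOTCH3 protein; score merges spot fluorescence near 667 nm with spot signal to noise.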 The conditions noted are these: higher = more signal.
Assay [14] in a line: small-molecule binders of probe aNOTCH2, primary screen, biochemical, small-molecule microarray, 635/667 nm fluorescence (AID 1121).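 Also: score merges feature fluorescence read at 667 nm with its signal to noise.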 The conditions noted are these: higher = more signal.
The target of assay [15] is Carbonic anhydrase 2 (Homo sapiens) (UniProt P00918). In words: CAII small-molecule binders, profiling panel, biochemical, small-molecule microarray, Alexa647-labelled CAII (AID 1122). The conditions noted are these: CAII-A647 binding fluorescence, higher = more signal.
Assay [16] can be described thus: COS7 lysate on small-molecule microarray, probe aHis, 635 nm (AID 1123).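 Also: z-score combines 667nm fluorescence intensity with signal-to-noise per printed compound spot.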 Particulars: COS7 cell lysate, fluorescence, higher = more signal.
Assay [17] can be described thus: compound binding in COS7 lysate, probe aLAP1, primary screen, cell lysate, small-molecule microarray (AID 1124).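 Also: lysate comes from COS7 cells expressing LAP1 and is applied at 0.3 µg/mL; score merges spot fluorescence near 667 nm with signal-to-noise over triplicate slides.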 Particulars: probe aLAP1, fluorescence, higher = more signal.
Assay [18] concerns Sam68 (KHDRBS1). In words: Sam68 small-molecule binders, primary screen, biochemical, small-molecule microarray, 635 nm fluorescence (AID 1125).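 Also: score merges 667 nm channel intensity with signal to noise over triplicate slides.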 The conditions noted are these: small-molecule microarray binding, higher = more signal.
Assay [19] deals with Chordin-like protein 2 (CHRDL2). In words: CHRDL2 small-molecule binders, primary screen, biochemical, small-molecule microarray, 635 nm fluorescence (AID 1126).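 Also: printed compound slides probed with Chrdl2 protein at 4 µg/mL for 1 h at 4 C; score merges 667 nm emission intensity with signal to noise over three replicate slides.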 The conditions noted are these: small-molecule microarray binding, fluorescence 635 nm; higher = more signal.
Assay [20] has as its target Concanavalin-A (Canavalia ensiformis) (UniProt P02866). In words: ConA small-molecule binders, primary screen, artefact control for SMM control protein annotation, biochemical, small-molecule microarray, Alexa647 label, 635 nm (AID 1127).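 Also: z combines 667 nm emission intensity with signal-to-noise across three replicate slides.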 Particulars: ConA-A647 binding fluorescence, higher = more signal.

Sequence of Concanavalin-A (Canavalia ensiformis) (P02866 whole entry, looked up): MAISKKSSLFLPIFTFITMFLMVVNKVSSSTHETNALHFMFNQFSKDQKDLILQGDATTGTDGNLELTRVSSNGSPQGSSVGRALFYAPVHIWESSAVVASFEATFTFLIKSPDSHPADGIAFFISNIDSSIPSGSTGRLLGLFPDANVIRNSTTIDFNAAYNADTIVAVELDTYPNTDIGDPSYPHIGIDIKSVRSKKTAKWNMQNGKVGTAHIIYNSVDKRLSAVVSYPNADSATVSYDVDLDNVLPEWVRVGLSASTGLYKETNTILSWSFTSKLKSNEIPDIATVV
Sequence of Alpha-bungarotoxin (Bungarus multicinctus) (P60615 whole entry, looked up): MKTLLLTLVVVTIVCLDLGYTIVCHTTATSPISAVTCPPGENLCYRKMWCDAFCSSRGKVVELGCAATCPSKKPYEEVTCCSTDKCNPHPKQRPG

Consider `CCOC(=O)C1=CCC(c2ccc(F)cc2)N(S(=O)(=O)c2ccc(C)cc2)C1` (stereo not given), for which the composite z-score in assay [1] is 0.683; in [3], 0.105; in assay [4] it was 0.0017; in assay [5], 0.0535; in assay [6], -0.184; in assay [7], -0.167. The composite z-score in [8] is -0.494; in [9] it was 0.612; in assay [10] it was 0.25; in assay [11] it was 0.569; in [13], 0.0351; in assay [14] it was -0.113. Further, the composite z-score was determined as 0.397 in assay [15]; 0.75 in assay [16]; 0.552 in [17]; 0.376 in assay [18]; 0.563 in [19]; 0.221 in assay [20]. The molecule also yielded a z-score in [2] of -1.81. Moreover, the composite Z-score in assay [12] is -0.297 (inactive).

For the molecule `COCCOC(=O)N1C(=O)[C@@]2(c3cc(C#CCCO)ccc31)[C@H](c1ccc(O)cc1)N1[C@H](c3ccccc3)[C@H](c3ccccc3)OC(=O)[C@H]1[C@@H]2C(=O)N1CCN(c2ncccn2)CC1`, the composite z-score came to 1.17 in assay [1]; 0.613 in assay [3]; 1.42 in assay [4]; 0.374 in assay [5]; 0.594 in [6]; 0.918 in [7]. In addition, the composite z-score came to 2.56 in [8]; 1.68 in assay [9]; 1.47 in assay [10]; 0.435 in assay [11]; 1.28 in assay [13]; 0.51 in [14]. For the same molecule, the composite z-score in [15] worked out at 0.183; in assay [16], 2.92; in assay [17], 0.782; in assay [18] it was 1.29; in assay [19], 0.677; in [20], 1.16. The same molecule had a z-score in assay [2] of -0.305. Also, in assay [12], the composite Z-score was 0.982 (inactive).

On to `COC(=O)[C@@]1(Cc2ccc(OC)cc2)[C@H]2c3cc(C(=O)N4CCCC4)n(CCCNc4ncc(C(F)(F)F)cc4Cl)c3C[C@H]2CN1C(=O)c1ccccc1`, for which the composite z-score in [1] stood at 0.958; in assay [3], 0.0792; in [4] it was 1.33; in assay [5], 0.74; in assay [6] it was 0.901; in assay [7], 0.76. Further, the composite z-score was -0.447 in assay [8]; -0.0323 in assay [9]; 0.884 in assay [10]; 0.978 in assay [11]; 1.09 in assay [13]; 0.787 in assay [14]. The composite z-score came out at 0.516 in [15]; 0.97 in [16]; 0.213 in assay [17]; 0.313 in assay [18]; 0.269 in assay [19]; 0.878 in assay [20]. The molecule also gave a z-score in [2] of -2.32. In addition, in assay [12], the composite Z-score was -0.682 (inactive).

Consider `O=C1C2C=CC(C(O)c3c(F)cccc3Cl)N(Nc3ccccc3F)C2C(=O)N1c1ccccc1` (stereo not given), for which the composite z-score in assay [1] is 1.43; in assay [3], -0.165; in assay [4], 1.24; in [5], 0.265; in assay [6] it was 0.0136; in [7] it was 0.701. The composite z-score in assay [8] is 0.933; in [9] it was 1.43; in assay [10], 0.543; in assay [11], 0.913; in [13] it was 0.185; in [14] it was -0.0216. In addition, the composite z-score is 0.691 in [15]; 1.67 in assay [16]; 0.497 in [17]; 1.21 in [18]; -0.534 in assay [19]; 0.972 in assay [20]. Moreover, the z-score in assay [2] was -0.665. Also, the composite Z-score in assay [12] was -0.145 (inactive).

As to `COC(=O)c1c2oc(c1C(=O)OC)C(=O)NC1(CCCCC1)c1cn(nn1)C[C@H](Cc1ccccc1)NC(=O)N[C@H](CO)CC2`, the composite z-score in assay [1] was 0.973; in assay [3] it was 0.23; in [4], 0.0166; in [5] it was -0.396; in assay [6], -0.0955; in assay [7], -0.237. Further, the composite z-score in assay [8] is -0.321; in assay [9] it was 0.227; in assay [10], 0.531; in assay [11], 0.692; in assay [13], -0.207; in assay [14], -0.167. The composite z-score in assay [15] is 0.269; in [16] it was 1.75; in assay [17], -0.0871; in [18] it was 0.789; in [19], 0.296; in assay [20], 0.91. This molecule also came in with a z-score in assay [2] of -0.791. In addition, in assay [12], the composite Z-score was 0.992 (inactive).
